Laboratory results as given in PubChem BioAssay (NCI).
The panel holds about 79,000 compounds, 15% with a hit somewhere; the sample as a whole holds those more often. Active and inactive are the calls of the source. Rule as the data show it: active = growth inhibition above about 70%; inactive = the rest.

Experiments:
[1] = NCI Yeast Anticancer Drug Screen. Data for the rad52 strain (AID 147);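 also: 0% = growth of vehicle-treated control cultures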; conditions: S. cerevisiae rad52 mutant growth inhibition, stronger effect = higher value
How it was run: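 Inhibition of yeast growth, referenced to vehicle controls, was the measured output for a strain with defective DNA damage repair.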

[2] = NCI Yeast Anticancer Drug Screen. Data for the wt1 strain (AID 149);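 also: 0% = growth of vehicle-treated wt1 cultures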; conditions: S. cerevisiae wt1 strain (SPY 50644) growth inhibition, stronger effect = higher value
How it was run: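 Vehicle-normalised growth inhibition; strain wt1; compound exposure.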

[3] = NCI Yeast Anticancer Drug Screen. Data for the rad50EPP+ strain (AID 151);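 also: 0% = growth of vehicle-treated control cultures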; conditions: S. cerevisiae rad50 mutant strain, stronger effect = higher value
How it was run: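 Genetically defined yeast (rad50EPP+, DNA damage repair alteration) is grown with compound, and inhibition of growth is expressed relative to vehicle-treated controls.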

[4] = NCI Yeast Anticancer Drug Screen. Data for the mgt1 strain (AID 153); conditions: S. cerevisiae mgt1 mutant growth inhibition, stronger effect = higher value
How it was run: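 In the mgt1 strain, test compounds were added and growth inhibition was determined relative to vehicle-treated controls.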

[5] = NCI Yeast Anticancer Drug Screen. Data for the rad50 strain (AID 155);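 also: 0% = growth of vehicle-only cultures of the same strain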; conditions: S. cerevisiae rad50 strain growth inhibition, stronger effect = higher value
How it was run: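 A DNA repair-deficient yeast mutant serves as the test organism; compound-induced growth inhibition is calculated against vehicle-treated cells.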

[6] = NCI Yeast Anticancer Drug Screen. Data for the mec2-1 strain (AID 157); conditions: S. cerevisiae mec2-1 strain, stronger effect = higher value
How it was run: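 Each compound was tested on mec2-1 yeast, a strain altered in DNA damage repair or cell cycle control. Growth inhibition is reported relative to vehicle.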

[7] = NCI Yeast Anticancer Drug Screen. Data for the rad14 strain (AID 159);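 also: 0% = growth of vehicle-treated control cultures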; conditions: S. cerevisiae rad14 strain growth inhibition, stronger effect = higher value
How it was run: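 Vehicle-treated cultures served as the baseline for growth inhibition of a DNA repair-mutant yeast strain exposed to each compound.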

[8] = NCI Yeast Anticancer Drug Screen. Data for the sgs1 mgt1 strain (AID 161);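 also: 0% = growth of cultures given vehicle only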; conditions: S. cerevisiae sgs1 mgt1 strain, stronger effect = higher value
How it was run: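 Inhibition of yeast growth, normalised to vehicle-treated controls, is reported for a strain bearing genetic alterations in DNA damage repair.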

[9] = NCI Yeast Anticancer Drug Screen. Data for the CLN2oe strain (AID 163);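 also: 0% = growth of vehicle-only control cultures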; conditions: S. cerevisiae CLN2oe strain, stronger effect = higher value
How it was run: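 First, the altered yeast strain was treated with each compound; second, its growth was measured; finally, inhibition was derived by comparison with vehicle controls.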

[10] = NCI Yeast Anticancer Drug Screen. Data for the cln2 rad14 strain (AID 165);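 also: 0% = growth equal to vehicle treated cultures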; conditions: S. cerevisiae cln2 rad14 strain, stronger effect = higher value
How it was run: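 Test compounds were added to cln2 rad14 yeast cultures; inhibition of growth was then determined by comparison with vehicle treatment.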

[11] = NCI Yeast Anticancer Drug Screen. Data for the bub3 strain (AID 167); conditions: S. cerevisiae bub3 mutant strain, stronger effect = higher value
How it was run: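 Inhibition values come from growth of compound-treated mutant yeast normalised to vehicle-treated controls.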

[12] = NCI Yeast Anticancer Drug Screen. Data for the wt2 strain (AID 169);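 also: 0% = growth of vehicle-treated yeast cultures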; conditions: S. cerevisiae wt2 strain growth inhibition, stronger effect = higher value
How it was run: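 The panel's yeast strains carry defined changes in DNA repair or cell cycle genes. Each strain is grown with compound, and growth loss is scored relative to vehicle.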

[13] = NCI Yeast Anticancer Drug Screen. Data for the mlh1 strain (AID 171);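 also: 0% = growth of vehicle-treated control cultures of the same strain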; conditions: S. cerevisiae mlh1 strain growth inhibition, stronger effect = higher value
How it was run: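 Inhibition values reflect reduced yeast growth in the presence of compound, referenced to vehicle controls, using a strain chosen for its alteration in DNA repair or cell cycle control.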

[14] = NCI Yeast Anticancer Drug Screen. Data for the sgs1 strain (AID 173);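 also: 0% = growth of vehicle-only control cultures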; conditions: S. cerevisiae sgs1 mutant, stronger effect = higher value
How it was run: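 Vehicle-treated cultures served as reference for growth inhibition of a yeast strain altered in DNA damage repair or cell cycle control after compound exposure.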

[15] = NCI Yeast Anticancer Drug Screen. Data for the mlh1 rad18 strain (AID 175); conditions: S. cerevisiae mlh1 rad18 strain growth inhibition, stronger effect = higher value
How it was run: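 Inhibition values reflect reduced growth of mutant yeast versus vehicle-treated controls following compound exposure; the mutations affect DNA damage repair.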

[16] = NCI Yeast Anticancer Drug Screen. Data for the rad18 strain (AID 177); conditions: S. cerevisiae rad18 mutant growth inhibition, stronger effect = higher value
How it was run: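 Steps: expose repair-mutant yeast to compound; measure growth; express as inhibition relative to vehicle control.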

[17] = at 5.0 µM (retest, dose inferred, filed as 0.5)
[18] = at 50.0 µM (retest, dose inferred, filed as 5.0)

Measured: growth inhibition

COc1cc(NCCCCNCC(C)(C)C)c2ncccc2c1
active: [11]; at 50.0 µM 70.9%
inactive: [1]; at 1.2 µM -3% | [1]; at 3.7 µM 1% | [1]; at 11.0 µM 8% | [1]; at 33.0 µM 14% | [1]; at 100.0 µM 26% | [2]; at 1.2 µM -2% | [2]; at 3.7 µM 1% | [2]; at 11.0 µM 4% | [2]; at 33.0 µM 0% | [2]; at 100.0 µM 1% | [3]; at 1.2 µM -8% | [3]; at 3.7 µM -12% | [3]; at 11.0 µM -16% | [3]; at 33.0 µM -19% | [3]; at 100.0 µM -17% | [4]; at 1.2 µM 0% | [4]; at 3.7 µM 3% | [4]; at 11.0 µM 6% | [4]; at 33.0 µM 14% | [4]; at 100.0 µM 2% | [5]; at 1.2 µM -5% | [5]; at 3.7 µM 1% | [5]; [17] 11% | [5]; at 11.0 µM 6% | [5]; at 33.0 µM 10% | [5]; [18] 25% | [5]; at 50.0 µM 59.9% | [5]; at 100.0 µM 35% | [6]; at 1.2 µM -3% | [6]; at 3.7 µM -4% | [6]; [17] -3% | [6]; at 11.0 µM 0% | [6]; at 33.0 µM 2% | [6]; [18] 16% | [6]; at 50.0 µM 18% | [6]; at 100.0 µM 13% | [7]; at 1.2 µM -1% | [7]; at 3.7 µM 8% | [7]; at 11.0 µM 29% | [7]; at 33.0 µM 32% | [7]; at 100.0 µM 28% | [8]; [17] 1% | [8]; [18] 28% | [8]; at 50.0 µM 51.8% | [9]; at 1.2 µM 0% | [9]; at 3.7 µM 2% | [9]; at 11.0 µM 12% | [9]; at 33.0 µM 25% | [9]; at 100.0 µM 39% | [10]; [17] 5% | [10]; [18] 33% | [10]; at 50.0 µM 51.6% | [11]; at 1.2 µM -2% | [11]; at 3.7 µM -2% | [11]; [17] 3% | [11]; at 11.0 µM 0% | [11]; at 33.0 µM 19% | [11]; [18] 20% | [11]; at 100.0 µM 37% | [12]; at 1.2 µM -1% | [12]; at 3.7 µM -1% | [12]; at 11.0 µM 3% | [12]; at 33.0 µM 5% | [12]; at 100.0 µM 5% | [13]; at 1.2 µM -3% | [13]; at 3.7 µM -1% | [13]; at 11.0 µM 5% | [13]; at 33.0 µM 12% | [13]; at 100.0 µM 16% | [14]; at 1.2 µM -3% | [14]; at 3.7 µM -2% | [14]; at 11.0 µM 6% | [14]; at 33.0 µM 15% | [14]; at 100.0 µM 20% | [15]; [17] -1% | [15]; [18] 31% | [15]; at 50.0 µM 37.1% | [16]; at 1.2 µM -5% | [16]; at 3.7 µM 0% | [16]; at 11.0 µM 7% | [16]; at 33.0 µM 8% | [16]; at 100.0 µM 16%

CC(=O)CCC1=C(C)C(=O)C(=O)C(C)=C1O
active: [1]; at 100.0 µM 91% | [2]; at 100.0 µM 80% | [4]; at 100.0 µM 80% | [5]; at 100.0 µM 89% | [6]; at 100.0 µM 83% | [7]; at 100.0 µM 85% | [9]; at 100.0 µM 74% | [11]; at 50.0 µM 75% | [11]; at 100.0 µM 89%
inactive: [1]; at 1.2 µM -2% | [1]; at 3.7 µM -3% | [1]; at 11.0 µM -4% | [1]; at 33.0 µM 20% | [2]; at 1.2 µM -4% | [2]; at 3.7 µM -8% | [2]; at 11.0 µM -3% | [2]; at 33.0 µM 7% | [3]; at 1.2 µM -2% | [3]; at 3.7 µM -1% | [3]; at 11.0 µM 0% | [3]; at 33.0 µM 7% | [3]; at 100.0 µM 16% | [4]; at 1.2 µM -17% | [4]; at 3.7 µM 0% | [4]; at 11.0 µM 4% | [4]; at 33.0 µM 8% | [5]; at 1.2 µM 0% | [5]; at 3.7 µM 9% | [5]; [17] -6% | [5]; at 11.0 µM 14% | [5]; at 33.0 µM 34% | [5]; [18] 42% | [5]; at 50.0 µM 7.5% | [6]; at 1.2 µM -3% | [6]; at 3.7 µM -6% | [6]; [17] -4% | [6]; at 11.0 µM -9% | [6]; at 33.0 µM 13% | [6]; [18] 12% | [6]; at 50.0 µM 34.7% | [7]; at 1.2 µM -2% | [7]; at 3.7 µM -1% | [7]; at 11.0 µM 5% | [7]; at 33.0 µM 27% | [8]; [17] 6% | [8]; [18] 25% | [8]; at 50.0 µM 39% | [9]; at 1.2 µM 1% | [9]; at 3.7 µM 7% | [9]; at 11.0 µM 7% | [9]; at 33.0 µM 20% | [10]; [17] -6% | [10]; [18] 16% | [10]; at 50.0 µM 14.1% | [11]; at 1.2 µM -5% | [11]; at 3.7 µM -16% | [11]; [17] -14% | [11]; at 11.0 µM 6% | [11]; at 33.0 µM 17% | [11]; [18] 15%
